The values that follow come from paper PMC4336329 (PLoS ONE, 2015).

Out of some 310,000 compounds screened, about 14,000 (4.5%) showed an effect of 50% or more. The effect is printed as a negative number. The entries come from a sample that favours strong results as a whole.
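Note: peak tail current of the secondary pulse compared with the same well before compound.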

The target of the assay is human ether-à-go-go-related gene (hERG) potassium channel (human, UniProt Q12809). The experiment in a line: primary screen, population patch clamp on CHO cells stably expressing hERG; higher = less effect of the substance.
human ether-à-go-go-related gene (hERG) potassium channel, sequence (Q12809 whole entry, looked up): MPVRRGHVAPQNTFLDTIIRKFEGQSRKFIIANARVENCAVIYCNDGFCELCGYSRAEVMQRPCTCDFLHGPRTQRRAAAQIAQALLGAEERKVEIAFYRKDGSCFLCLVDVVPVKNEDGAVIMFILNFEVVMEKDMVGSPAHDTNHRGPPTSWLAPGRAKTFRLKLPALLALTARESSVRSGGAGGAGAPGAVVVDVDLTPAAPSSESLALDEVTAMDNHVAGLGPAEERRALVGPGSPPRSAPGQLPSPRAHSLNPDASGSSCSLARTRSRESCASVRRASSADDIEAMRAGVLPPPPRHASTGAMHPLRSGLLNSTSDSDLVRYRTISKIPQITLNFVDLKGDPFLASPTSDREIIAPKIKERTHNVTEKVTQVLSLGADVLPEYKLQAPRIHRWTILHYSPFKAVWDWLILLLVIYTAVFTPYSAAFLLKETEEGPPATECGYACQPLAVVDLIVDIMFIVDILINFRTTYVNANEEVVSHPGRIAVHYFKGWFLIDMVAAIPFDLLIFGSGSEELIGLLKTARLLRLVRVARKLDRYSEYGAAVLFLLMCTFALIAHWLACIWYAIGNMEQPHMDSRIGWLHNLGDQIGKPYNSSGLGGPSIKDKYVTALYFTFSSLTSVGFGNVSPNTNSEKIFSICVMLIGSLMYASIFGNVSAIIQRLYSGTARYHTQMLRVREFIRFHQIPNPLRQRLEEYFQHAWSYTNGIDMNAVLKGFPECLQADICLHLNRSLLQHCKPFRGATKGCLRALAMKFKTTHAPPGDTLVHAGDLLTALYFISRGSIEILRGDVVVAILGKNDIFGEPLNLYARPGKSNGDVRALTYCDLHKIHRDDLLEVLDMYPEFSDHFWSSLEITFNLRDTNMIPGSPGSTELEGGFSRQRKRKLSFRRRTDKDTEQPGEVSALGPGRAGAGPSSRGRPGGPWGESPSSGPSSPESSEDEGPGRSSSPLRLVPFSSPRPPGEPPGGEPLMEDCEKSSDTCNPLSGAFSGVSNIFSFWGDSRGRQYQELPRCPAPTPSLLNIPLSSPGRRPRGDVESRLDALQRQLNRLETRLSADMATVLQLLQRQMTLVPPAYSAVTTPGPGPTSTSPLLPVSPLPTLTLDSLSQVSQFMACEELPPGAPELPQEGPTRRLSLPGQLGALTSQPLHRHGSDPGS
Regarding `Cc1cccc(CS(=O)(=O)Cc2ccc(C(=O)O)o2)c1`, the “hERG current change (%, negative = inhibition) at 10uM” value is 16.5%. Then `CCOc1cc(/C=N/NC(=O)CN2CCCCC2)ccc1OCc1ccc(Cl)cc1`, with 7.37%. Take `COc1ccccc1NC(=O)c1sc2nc(N3CCOCC3)c3c(c2c1N)CCCC3`: the “hERG current change (%, negative = inhibition) at 10uM” value is listed as 15.2%. For `O=C(NC(=S)N(Cc1ccccc1)Cc1ccccc1)C1CCCCC1`, the “hERG current change (%, negative = inhibition) at 10uM” value was 12.6%. Next, `O=C(O)Cc1sc(NCCc2ccccc2)nc1-c1ccc(F)cc1`: 3.77%; `CCCc1nnc(NC(=O)CC(C)c2ccccc2)s1` (stereo not drawn): 2.66%; `Oc1ccccc1-[n+]1c(-c2ccccc2)cc(-c2ccccc2)cc1-c1ccccc1.[O-][Cl+3]([O-])([O-])[O-]`: -71.2%. Then `Cc1sc2ncn(CC(=O)N3CCN(c4ccccc4)CC3)c(=O)c2c1S(=O)(=O)N1CCOCC1`, with -16%; and `CN1C(=O)c2c(sc3c2CC(C)(C)SC3)N2CCN=C12.Cl`, with -72.6%.

Turning to `COc1ccc(-c2[nH]c(-c3ccc4c(c3)OCO4)nc2-c2ccccc2)cc1`, the “hERG current change (%, negative = inhibition) at 10uM” value is 1.88%.

For the compound `CC1(C(=O)Nc2nnc(SCc3ccccc3)s2)Cc2ccccc2C(=O)O1` (stereo not drawn), the “hERG current change (%, negative = inhibition) at 10uM” value is recorded as -24.6%. For the compound `OCCC1CN(Cc2cccn2-c2nccs2)CCN1CCc1ccccc1` (stereo not drawn), the “hERG current change (%, negative = inhibition) at 10uM” value is given as -73.6%. Then `Cc1ccccc1-n1c(SCC(=O)N(C)C2CCS(=O)(=O)C2)nc2ccccc2c1=O` (stereo not drawn), with 11.6%. For `CCSc1nnc(Cn2c(=O)sc3ccccc32)n1-c1ccccc1C`, the “hERG current change (%, negative = inhibition) at 10uM” value stood at -2.71%. As for `O=C1C(C2=NC(C(=O)O)C3C(=O)N(c4ccc(Cl)cc4)C(=O)C23)=C(O)c2ccccc21` (stereo not drawn), the “hERG current change (%, negative = inhibition) at 10uM” value is 2.54%. `Cc1c(C(c2cccc([N+](=O)[O-])c2O)c2c(C)n(C)n(-c3ccccc3)c2=O)c(=O)n(-c2ccccc2)n1C`: the “hERG current change (%, negative = inhibition) at 10uM” value was -2.28%. Next, `COc1ccc(CN2CCN(c3ccccc3F)CC2)c(OC)c1`: -75.1%; `S=c1[nH]nc(COc2ccc(Cl)cc2)n1C1CCCCC1`: 14.3%.

As to `CCCCCCCNC(=O)C1(CC2CC(c3cccc(Br)c3)=NO2)CCN(C(=O)C2(C)CC2)CC1` (stereo not drawn), the “hERG current change (%, negative = inhibition) at 10uM” value is -26%. Then `CCC(=O)c1ccc(OCC(O)Cn2nc(C)cc2C)cc1` (stereo not drawn), with -7.44%.

As for `N#C/C(=C\c1c(N2CCOCC2)nc2ccccn2c1=O)S(=O)(=O)c1ccccc1`, the “hERG current change (%, negative = inhibition) at 10uM” value is -63.2%.

For `CCN(CC)Cc1c(C(=O)N/N=C/c2c(Cl)cccc2Cl)nnn1-c1nonc1N`, the “hERG current change (%, negative = inhibition) at 10uM” value is on record as 11.8%. For the compound `CC1=Nc2ccccc2NC(=O)C1Sc1nnc(C)s1` (stereo not drawn), the “hERG current change (%, negative = inhibition) at 10uM” value is -12.6%. For the compound `O=C(COC(=O)CCNS(=O)(=O)c1cccc(C(F)(F)F)c1)NC(=O)NC1CCCCC1`, the “hERG current change (%, negative = inhibition) at 10uM” value is on record as -14.4%. `COc1ccc(NC(=O)CN(C)CC(=O)NC2CCC(C)CC2)cc1` (stereo not drawn): the “hERG current change (%, negative = inhibition) at 10uM” value is given as 0.408%. On to `CCNc1nc(C(=O)O)nc(N2CCOCC2)n1`, for which the “hERG current change (%, negative = inhibition) at 10uM” value amounted to 10.7%. For the compound `CCOC(=O)C1CCCN(c2cc(=O)n(-c3ccccc3Cl)c(=O)[nH]2)C1` (stereo not drawn), the “hERG current change (%, negative = inhibition) at 10uM” value is recorded as 9.43%. As for `CCC(=NCCCn1ccnc1)c1c(O)n(-c2ccccc2)c(=O)[nH]c1=O`, the “hERG current change (%, negative = inhibition) at 10uM” value is listed as 7.4%. As for `COc1cc(NC(=O)c2c(-c3ccccc3Cl)noc2C)c2ncccc2c1`, the “hERG current change (%, negative = inhibition) at 10uM” value amounted to 25.5%. With `CCCCN(C)CCCNC(=O)CN1N=C(c2ccc(Cl)cc2)CCC1=O`, the “hERG current change (%, negative = inhibition) at 10uM” value is reported as -56.7%. Take `O=C(Nc1cccc(S(=O)(=O)N2CCCCCC2)c1)C1CCN(C(=O)c2ccc(F)cc2)CC1`: the “hERG current change (%, negative = inhibition) at 10uM” value is -88%. Next, `COc1ccc(C2=CC(c3ccc(Cl)cc3)n3cnnc3N2)cc1OC` (stereo not drawn): -52%; `Cc1cccc(OCCC(=O)Nc2ccc(N3CCOCC3)cc2N2CCOCC2)c1`: -19.7%; `O=C(c1ccc(C(F)(F)F)cc1)C1CCCN(Cc2ccncc2)C1` (stereo not drawn): -23.7%. Next, `COc1ccc(C(c2nnnn2Cc2ccccc2)N2CCN(c3nc4ccccc4s3)CC2)cc1` (stereo not drawn): 13.7%; `Cc1occc1C(=O)NNC1=CC(=O)CC(C)(C)C1`: 13.3%; `CC/C(CC(c1ccccc1)c1c(O)c2ccccc2oc1=O)=N\NC(N)=S` (stereo not drawn): 2.2%.

Turning to `CCOC(=O)C1CCCN(Cc2nc(N)nc(Nc3ccc(C)cc3)n2)C1` (stereo not drawn), the “hERG current change (%, negative = inhibition) at 10uM” value is recorded as -69.5%. `O=C(Nc1ncc(S(=O)(=O)c2ccc([N+](=O)[O-])cc2)s1)c1cccnc1`: the “hERG current change (%, negative = inhibition) at 10uM” value was found to be -2.29%. With `O=C(Cc1ccc(F)cc1)OCC(=O)c1cc2ccccc2o1`, the “hERG current change (%, negative = inhibition) at 10uM” value is on record as -2.43%.

For `COc1ccc(CNCCc2ccc([N+](=O)[O-])cc2)c(OC)c1OC.O=C(O)C(=O)O`, the “hERG current change (%, negative = inhibition) at 10uM” value is on record as -68.9%.

On to `CC(=O)Nc1ccc(S(=O)(=O)Oc2ccc(C(=S)N3CCCCC3)cc2)cc1`, for which the “hERG current change (%, negative = inhibition) at 10uM” value was -16.6%. Next, `Cc1nn(-c2cc(Cl)ccc2Cl)c(C)c1C(=O)O`: 13.2%; `CC(C)(C)c1ccc(C(=O)Nc2cccc3c(=O)[nH][nH]c(=O)c23)cc1`: -9.65%; `CC1=C(C)CC(C(=O)N2CCN(C/C=C/c3ccccc3)CC2)C(C(=O)O)C1` (stereo not drawn): 8.99%. In the case of `CCCCOc1ccc(/C=C/C(=O)OCC(=O)N2CC(=O)Nc3ccccc32)cc1OCC`, the “hERG current change (%, negative = inhibition) at 10uM” value came out at 21.2%. Then `CC(NS(=O)(=O)OCC(Cl)(Cl)Cl)c1ccccc1` (stereo not drawn), with 9.74%. Next, `Cc1cc(CNC(=O)c2cccc(OC3CCN(S(=O)(=O)N(C)C)CC3)c2)on1`: 0.225%; `O=C(NCCN1CCOCC1)C1CCN(Cc2ccccc2O)CC1`: 19.2%. Then `Cc1ccc2[nH]c(=O)c(CN(CCCN3CCOCC3)Cc3nnnn3C3CCCC3)cc2c1`, with -54.5%.

With `O=C(NC1CC1)C1=C[C@H](c2ccc(Br)cc2)C[C@H](OCc2ccc(CO)cc2)O1`, the “hERG current change (%, negative = inhibition) at 10uM” value is -71.1%. Take `CCOc1ccc(CCN2C(=O)c3ccc(C(=O)O)cc3C2=O)cc1OCC`: the “hERG current change (%, negative = inhibition) at 10uM” value was -3.15%. Next, `CC(NCC#Cc1ccccc1)C(O)c1ccccc1.Cl` (stereo not drawn): -1.67%. Then `Cc1ccc(CN(C(=O)c2cccs2)C2CCS(=O)(=O)C2)cc1` (stereo not drawn), with -46.5%; and `O=C(NC1CC2CCC(C1)N2Cc1ccccc1)c1ccccc1Cl` (stereo not drawn), with -40.6%; and `CCn1c(COc2cc(C)ccc2C(C)C)nnc1SCC(=O)Nc1nccs1`, with 5.52%. Then `CCc1ccccc1NC(=O)COc1ccc2oc(-c3ccc(OC)cc3)cc(=O)c2c1`, with 5.29%.
